According to PubChem BioAssay (EPA / NIEHS):
Inconclusive results are not listed. Active and inactive are the calls of the source. How the source made its calls, unless noted: active means hit-call score of the fitted dose curve at least 0.9, where 1 is the maximum; inactive means score below 0.9.

Legend:
[1] = target: CCAAT/enhancer-binding protein beta (Homo sapiens) (UniProt P17676); experiment: ATG_C_EBP_CIS: Attagene CIS-FACTORIAL HepG2 Assay for human CCAAT/Enhancer Binding Protein (C/EBP) beta (AID 2282927); conditions: HepG2 Attagene cis-factorial transcription factor reporter; actives raise or lower the signal
Chain of CCAAT/enhancer-binding protein beta (Homo sapiens) (P17676 whole entry, looked up): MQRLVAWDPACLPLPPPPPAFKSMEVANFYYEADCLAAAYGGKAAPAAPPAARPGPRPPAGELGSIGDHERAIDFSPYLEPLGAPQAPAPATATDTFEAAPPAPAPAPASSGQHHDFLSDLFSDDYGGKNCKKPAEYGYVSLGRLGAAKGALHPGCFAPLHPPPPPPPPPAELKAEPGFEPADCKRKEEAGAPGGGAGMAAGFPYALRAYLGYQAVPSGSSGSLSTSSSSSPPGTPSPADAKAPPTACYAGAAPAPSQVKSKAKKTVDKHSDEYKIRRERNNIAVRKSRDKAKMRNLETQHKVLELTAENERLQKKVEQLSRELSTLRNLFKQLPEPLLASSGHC
Outline: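 Transiently transfected HepG2 (MRTU library, endogenous TF-driven promoters); 24 h dosing; total RNA → oligo(dT) RT → PCR → 6-FAM primer extension → HpaI digest → CE; fit bidirectionally vs DMSO.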

[2] = ATG_GATA_CIS: Attagene CIS-FACTORIAL HepG2 Assay for human GATA Binding Protein (AID 2282944); conditions: HepG2 GATA cis-element reporter, Attagene multiplex mRNA; actives raise or lower the signal
Outline: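 Read-out: fluorescent reporter mRNA fragments resolved by capillary electrophoresis after RT-PCR. Human liver HepG2 cells carried transiently transfected cis-regulated reporter constructs; chemicals incubated 24 h; gain or loss of signal fitted relative to DMSO.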

[3] = target: Hypoxia-inducible factor 1-alpha (Homo sapiens) (UniProt Q16665); experiment: ATG_HIF1a_CIS: Attagene CIS-FACTORIAL HepG2 Assay for human Hypoxia Inducible Factor 1 (HIF1A) (AID 2282951); conditions: HepG2 Attagene cis-factorial HIF1a reporter transcription; actives raise or lower the signal
Chain of Hypoxia-inducible factor 1-alpha (Homo sapiens) (Q16665 whole entry, looked up): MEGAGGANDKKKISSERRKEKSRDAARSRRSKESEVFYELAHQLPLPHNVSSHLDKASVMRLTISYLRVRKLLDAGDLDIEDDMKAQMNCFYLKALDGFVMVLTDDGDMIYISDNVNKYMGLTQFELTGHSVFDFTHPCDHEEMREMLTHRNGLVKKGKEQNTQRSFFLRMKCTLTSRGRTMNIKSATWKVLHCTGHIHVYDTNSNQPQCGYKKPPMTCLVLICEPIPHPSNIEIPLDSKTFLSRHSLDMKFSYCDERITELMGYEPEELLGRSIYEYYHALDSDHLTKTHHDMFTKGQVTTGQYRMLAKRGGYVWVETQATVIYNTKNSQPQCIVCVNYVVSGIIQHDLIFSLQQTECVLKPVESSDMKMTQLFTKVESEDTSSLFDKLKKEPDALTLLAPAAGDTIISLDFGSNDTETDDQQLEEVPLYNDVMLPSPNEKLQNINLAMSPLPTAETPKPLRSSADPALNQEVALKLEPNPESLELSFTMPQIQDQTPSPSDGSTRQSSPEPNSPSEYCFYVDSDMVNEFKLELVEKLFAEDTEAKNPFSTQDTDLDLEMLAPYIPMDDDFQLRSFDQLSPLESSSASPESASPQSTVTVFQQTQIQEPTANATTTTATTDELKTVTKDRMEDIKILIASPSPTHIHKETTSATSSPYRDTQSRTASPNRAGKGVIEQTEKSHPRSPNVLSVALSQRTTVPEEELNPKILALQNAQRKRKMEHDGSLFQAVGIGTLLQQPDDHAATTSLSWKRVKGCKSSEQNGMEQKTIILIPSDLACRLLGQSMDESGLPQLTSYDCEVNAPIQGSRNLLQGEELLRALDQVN
Outline: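 HepG2 cells transiently transfected with multiple cis-regulated reporter transcription units measure endogenous transcription factor activity. After 24 h exposure, reporter mRNA is quantified by RT-PCR with 6-FAM labelling, HpaI digestion and capillary electrophoresis. Bidirectional fitting against DMSO.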

[4] = target: Hepatocyte nuclear factor 6 (Homo sapiens) (UniProt Q9UBC0); experiment: ATG_HNF6_CIS: Attagene CIS-FACTORIAL HepG2 Assay for human Hepatocyte Nuclear Factor 6 (HNF6) (AID 2282952); conditions: HepG2 Attagene cis-factorial HNF6 reporter transcription; actives raise or lower the signal
Outline: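 Twenty-four-hour chemical treatment of reporter-transfected HepG2 cells precedes RNA isolation, DNase-treated reverse transcription and PCR of reporter sequences. Labelled fragments are sized by capillary electrophoresis and fitted bidirectionally versus DMSO.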

[5] = target: Heat shock factor protein 1 (Homo sapiens) (UniProt Q00613); experiment: ATG_HSE_CIS: Attagene CIS-FACTORIAL HepG2 Assay for human Heat Shock Transcription Factor 1 (HSE) (AID 2282953); conditions: HepG2 HSE cis-reporter, Attagene RNA transcription; actives raise or lower the signal
Chain of Heat shock factor protein 1 (Homo sapiens) (Q00613 whole entry, looked up, the tested form may be a part): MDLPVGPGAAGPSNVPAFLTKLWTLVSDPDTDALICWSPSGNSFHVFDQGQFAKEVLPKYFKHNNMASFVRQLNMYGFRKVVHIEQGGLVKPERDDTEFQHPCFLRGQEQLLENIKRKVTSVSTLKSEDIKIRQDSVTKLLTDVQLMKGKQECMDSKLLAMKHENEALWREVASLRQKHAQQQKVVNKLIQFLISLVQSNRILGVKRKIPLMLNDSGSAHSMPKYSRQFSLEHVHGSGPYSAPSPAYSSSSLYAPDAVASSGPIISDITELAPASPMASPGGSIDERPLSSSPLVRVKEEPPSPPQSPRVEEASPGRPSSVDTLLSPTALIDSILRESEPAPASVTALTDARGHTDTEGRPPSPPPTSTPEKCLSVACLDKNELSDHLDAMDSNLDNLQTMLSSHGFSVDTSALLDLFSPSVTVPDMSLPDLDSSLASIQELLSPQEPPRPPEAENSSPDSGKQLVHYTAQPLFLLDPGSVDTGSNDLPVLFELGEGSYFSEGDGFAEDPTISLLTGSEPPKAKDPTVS
Outline: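 Read-out: fluorescence of reporter-specific RT-PCR fragments separated by capillary electrophoresis. HepG2 carrying transfected cis-element reporter units; 24 h dosing; activity fitted in both directions relative to DMSO baseline.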

[6] = ATG_PXRE_CIS: Attagene CIS-FACTORIAL HepG2 Assay for human Pregnane X Receptor Element (PXRE) (AID 2282957); conditions: HepG2 Attagene CIS-FACTORIAL PXRE reporter, mRNA; actives raise or lower the signal
Outline: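 Bidirectional activity, baselined to DMSO, derived from reporter mRNA fluorescence (RT-PCR plus capillary electrophoresis) in HepG2 cells bearing cis-promoter reporter units, 24 h exposure.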

[7] = ATG_Sox_CIS: Attagene CIS-FACTORIAL HepG2 Assay for human SRY-box transcription factor (SOX) (AID 2282960); conditions: HepG2 Attagene cis-factorial SOX reporter, mRNA; actives raise or lower the signal
Outline: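 HepG2 cells transiently transfected with multiple cis-regulated reporter units, then dosed for 24 h. Reporter mRNA quantified by RT-PCR, fluorescent labelling, HpaI digestion and capillary electrophoresis; bidirectional fit versus DMSO.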

[8] = target: Transcription factor Sp1 (Homo sapiens) (UniProt P08047); experiment: ATG_Sp1_CIS: Attagene CIS-FACTORIAL HepG2 Assay for human Specificity Protein 1 (Sp1) (AID 2282961); conditions: HepG2 Sp1 cis-reporter transcription, actives raise or lower the signal
Chain of Transcription factor Sp1 (Homo sapiens) (P08047 whole entry, looked up): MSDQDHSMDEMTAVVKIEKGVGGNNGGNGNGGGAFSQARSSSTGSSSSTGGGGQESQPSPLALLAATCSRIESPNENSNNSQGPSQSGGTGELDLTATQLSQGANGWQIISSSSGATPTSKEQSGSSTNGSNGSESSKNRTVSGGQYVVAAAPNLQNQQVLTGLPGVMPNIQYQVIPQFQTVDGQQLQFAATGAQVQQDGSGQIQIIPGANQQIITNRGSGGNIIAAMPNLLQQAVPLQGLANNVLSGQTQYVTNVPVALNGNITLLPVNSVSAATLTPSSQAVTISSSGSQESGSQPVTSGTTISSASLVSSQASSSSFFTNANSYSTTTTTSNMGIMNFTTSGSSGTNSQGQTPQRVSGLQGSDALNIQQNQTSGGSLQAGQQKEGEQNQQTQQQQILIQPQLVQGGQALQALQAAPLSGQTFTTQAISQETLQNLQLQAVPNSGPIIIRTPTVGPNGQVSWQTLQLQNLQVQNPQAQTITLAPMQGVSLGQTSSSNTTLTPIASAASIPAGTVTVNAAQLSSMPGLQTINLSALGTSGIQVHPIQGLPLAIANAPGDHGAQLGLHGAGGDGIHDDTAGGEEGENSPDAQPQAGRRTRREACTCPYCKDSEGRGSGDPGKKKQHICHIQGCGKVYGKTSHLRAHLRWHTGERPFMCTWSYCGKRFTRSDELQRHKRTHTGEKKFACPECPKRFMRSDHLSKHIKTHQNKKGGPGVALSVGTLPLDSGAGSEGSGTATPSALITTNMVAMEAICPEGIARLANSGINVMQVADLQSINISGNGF
Outline: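 HepG2 cells transiently transfected with multiplexed cis-regulated reporter constructs, chemical exposure 24 h. Reporter mRNA quantified by RT-PCR with capillary electrophoresis; bidirectional fit relative to DMSO.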

[9] = target: Signal transducer and activator of transcription 3 (Homo sapiens) (UniProt P40763); experiment: ATG_STAT3_CIS: Attagene CIS-FACTORIAL HepG2 Assay for human Signal Transducer and Activator of Transcription 3 (STAT3) (AID 2282963); conditions: HepG2, Attagene cis-factorial STAT3 reporter transcription; actives raise or lower the signal
Chain of Signal transducer and activator of transcription 3 (Homo sapiens) (P40763 whole entry, looked up, the tested form may be a part): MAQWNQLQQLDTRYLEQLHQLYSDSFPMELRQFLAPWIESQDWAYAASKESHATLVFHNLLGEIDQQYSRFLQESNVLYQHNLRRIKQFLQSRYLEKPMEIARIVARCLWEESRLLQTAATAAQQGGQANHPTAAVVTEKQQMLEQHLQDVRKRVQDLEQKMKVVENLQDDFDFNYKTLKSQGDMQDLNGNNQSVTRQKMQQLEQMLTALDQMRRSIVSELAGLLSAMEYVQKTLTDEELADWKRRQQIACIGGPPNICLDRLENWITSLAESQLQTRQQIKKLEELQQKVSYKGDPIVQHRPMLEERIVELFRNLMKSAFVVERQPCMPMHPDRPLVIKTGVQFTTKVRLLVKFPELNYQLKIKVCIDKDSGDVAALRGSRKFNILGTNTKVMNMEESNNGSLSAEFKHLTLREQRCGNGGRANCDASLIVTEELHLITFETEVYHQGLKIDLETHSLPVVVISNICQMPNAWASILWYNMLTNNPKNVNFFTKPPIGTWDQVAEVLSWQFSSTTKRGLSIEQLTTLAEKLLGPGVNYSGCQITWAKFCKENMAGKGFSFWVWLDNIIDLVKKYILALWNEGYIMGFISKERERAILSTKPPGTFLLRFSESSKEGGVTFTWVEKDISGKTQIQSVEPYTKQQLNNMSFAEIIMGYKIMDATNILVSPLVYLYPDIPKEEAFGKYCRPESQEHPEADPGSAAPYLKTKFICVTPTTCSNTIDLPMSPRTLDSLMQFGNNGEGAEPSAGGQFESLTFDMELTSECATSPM
Outline: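 Readout: fluorescent reporter mRNA fragments resolved by capillary electrophoresis. Setup: HepG2 transfected with MRTUs reporting endogenous transcription-factor activity, dosed 24 h. Gain or loss of signal fitted bidirectionally against DMSO control.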

[10] = ATG_TAL_CIS: Attagene CIS-FACTORIAL HepG2 Assay for human TAL Basal Promoter (AID 2282966); conditions: HepG2 Attagene cis-factorial TAL promoter reporter; actives raise or lower the signal;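 further: background control endpoint measuring basal TAL promoter reporter mRNA not a specific factor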
Outline: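 Human hepatoma HepG2 cells, transfected with promoter-regulated reporter units, were treated 24 h. Reporter transcript levels, measured through RT-PCR and capillary electrophoresis, were fitted for gain or loss relative to DMSO.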

[11] = ATG_VDRE_CIS: Attagene CIS-FACTORIAL HepG2 Assay for human Vitamin D Receptor Element (VDRE) (AID 2282968); conditions: HepG2 VDRE cis-reporter transcription, actives raise or lower the signal
Outline: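 Transient MRTU transfection of HepG2, 24 h compound exposure. Readout: reporter transcripts via RT-PCR and capillary electrophoresis, fluorescence. Bidirectional fit vs DMSO.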

[12] = target: X-box-binding protein 1 (Homo sapiens) (UniProt P17861); experiment: ATG_Xbp1_CIS: Attagene CIS-FACTORIAL HepG2 Assay for human X-box Binding Protein 1 (XBP1) (AID 2282972); conditions: HepG2 XBP1 cis-element reporter, Attagene multiplex; actives raise or lower the signal
Chain of X-box-binding protein 1 (Homo sapiens) (P17861 whole entry, looked up, the tested form may be a part): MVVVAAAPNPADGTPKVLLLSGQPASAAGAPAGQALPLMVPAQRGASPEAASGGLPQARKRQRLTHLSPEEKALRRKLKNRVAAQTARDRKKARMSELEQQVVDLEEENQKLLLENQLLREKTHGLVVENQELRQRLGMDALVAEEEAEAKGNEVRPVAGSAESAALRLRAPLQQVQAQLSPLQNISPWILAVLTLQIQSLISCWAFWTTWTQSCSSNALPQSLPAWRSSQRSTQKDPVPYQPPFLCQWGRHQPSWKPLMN
Outline: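 Read-out: fluorescent reporter mRNA fragments resolved by capillary electrophoresis after RT-PCR. Human HepG2 liver cells carried transfected cis-promoter reporter units and were exposed to chemicals for 24 hours. Gain or loss of signal fitted relative to DMSO baseline.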

[13] = ATG_NFI_CIS: Attagene CIS-FACTORIAL HepG2 Assay for human Nuclear Factor I (NFI) (AID 2282989); conditions: HepG2 cis-regulatory reporter, NFI response element transcription; actives raise or lower the signal
Outline: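 Read-out: reporter mRNA via RT-PCR plus capillary electrophoresis with fluorescence detection. Transiently transfected HepG2 (endogenous TF activity on cis promoters), 24 h compound exposure; gain or loss of signal fitted against DMSO.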

[14] = ATG_NRF2_ARE_CIS: Attagene CIS-FACTORIAL HepG2 Assay for human Nuclear Factor Erythroid 2 Related Factor 2 (NFR2) response to Antioxidant Response Elements (ARE) (AID 2282992); conditions: HepG2 Attagene ARE/NRF2 reporter, transcription factor activity; actives raise or lower the signal;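 on AC50: reporter mRNA level measured by RT-PCR and capillary electrophoresis fluorescence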
Outline: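 Readout: reporter mRNA quantified by RT-PCR plus FAM-labelled primer extension, HpaI digestion and capillary electrophoresis, 24 h after dosing transfected HepG2 cells. Gain or loss of signal is fitted bidirectionally against DMSO baseline.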

[15] = target: Cellular tumor antigen p53 (Homo sapiens) (UniProt P04637); experiment: ATG_p53_CIS: Attagene CIS-FACTORIAL HepG2 Assay for human p53 Transcription Factor (AID 2282994); conditions: HepG2 p53 cis-element reporter, Attagene mRNA; actives raise or lower the signal
Chain of Cellular tumor antigen p53 (Homo sapiens) (P04637 whole entry, looked up): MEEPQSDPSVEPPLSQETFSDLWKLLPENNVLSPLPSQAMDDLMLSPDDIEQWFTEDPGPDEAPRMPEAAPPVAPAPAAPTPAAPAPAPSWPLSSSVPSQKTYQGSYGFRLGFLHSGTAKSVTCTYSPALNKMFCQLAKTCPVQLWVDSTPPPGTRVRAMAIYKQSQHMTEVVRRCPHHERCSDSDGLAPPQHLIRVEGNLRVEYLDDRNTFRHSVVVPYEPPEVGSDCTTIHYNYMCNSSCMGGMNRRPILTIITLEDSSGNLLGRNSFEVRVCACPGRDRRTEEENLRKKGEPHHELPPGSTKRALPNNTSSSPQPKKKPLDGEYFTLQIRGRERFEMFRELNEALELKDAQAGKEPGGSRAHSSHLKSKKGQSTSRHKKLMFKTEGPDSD
Outline: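 Read-out: reporter mRNA by RT-PCR plus capillary electrophoresis with fluorescence detection. Human HepG2 liver cells carried transfected multi-reporter cis-element constructs, dosed 24 h. Gain or loss of signal fitted bidirectionally against DMSO control.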

[16] = target: Cellular tumor antigen p53 (Homo sapiens) (UniProt P04637); experiment: TOX21_p53_BLA_p2_ratio: Tox21 HCT-116 p53 Agonism Beta-lactamase Assay, Ratio, Phase 2 (AID 2283592; active means hit-call score of the fitted dose curve at least 0.9, where 1 is the maximum)
Outline: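 DMSO-normalized, positive-direction endpoint derived from the 460 nm/530 nm FRET ratio in HCT116 p53 beta-lactamase reporter cells exposed 16 h at 37C and loaded with CCF4-AM for 2 h.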

[17] = target: Transcription factor E2F1 (Homo sapiens) (UniProt Q01094); experiment: ATG_E2F_CIS: Attagene CIS-FACTORIAL HepG2 Assay for human E2F Transcription Factor 1 (AID 2282935); conditions: HepG2 Attagene cis-reporter, E2F reporter RNA transcripts; actives raise or lower the signal
Chain of Transcription factor E2F1 (Homo sapiens) (Q01094 whole entry, looked up): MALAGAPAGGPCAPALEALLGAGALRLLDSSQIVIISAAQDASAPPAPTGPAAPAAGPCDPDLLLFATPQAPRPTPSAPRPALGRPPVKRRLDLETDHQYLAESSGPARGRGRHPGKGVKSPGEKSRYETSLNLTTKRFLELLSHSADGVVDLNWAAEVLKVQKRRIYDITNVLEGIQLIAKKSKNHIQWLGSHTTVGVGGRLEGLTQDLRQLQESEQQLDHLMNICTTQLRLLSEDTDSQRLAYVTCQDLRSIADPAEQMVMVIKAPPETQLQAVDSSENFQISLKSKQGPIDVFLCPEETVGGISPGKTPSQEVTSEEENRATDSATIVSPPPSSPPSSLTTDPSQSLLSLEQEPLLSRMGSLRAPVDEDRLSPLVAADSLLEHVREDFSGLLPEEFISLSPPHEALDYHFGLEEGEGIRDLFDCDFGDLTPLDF
Outline: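 Transient MRTU transfection of HepG2; 24 h compound exposure; RNA → oligo(dT) RT → PCR → FAM label → HpaI cut → CE fluorescence. Gain/loss of signal fit against DMSO.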

[18] = ATG_M_06_TRANS: Attagene TRANS-FACTORIAL HepG2 Assay for M06 Transcription Factor (Internal Marker) (AID 2282983; active means hit-call score of the fitted dose curve at least 0.9, where 1 is the maximum); conditions: HepG2 Attagene TRANS M06 internal marker reporter
Outline: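 Multi-reporter-transfected HepG2, 24 h treatment; reporter transcripts quantified via RT-PCR, primer-extension labelling and CE. DMSO-normalized gain-of-signal fit.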

[19] = target: Transcriptional activator Myb (Homo sapiens) (UniProt P10242); experiment: ATG_Myb_CIS: Attagene CIS-FACTORIAL HepG2 Assay for human Myeloblastosis (Myb) Proto-Oncogene Transcription Factor (AID 2282986); conditions: HepG2 Attagene CIS-FACTORIAL Myb reporter transcription; actives raise or lower the signal
Chain of Transcriptional activator Myb (Homo sapiens) (P10242 whole entry, looked up): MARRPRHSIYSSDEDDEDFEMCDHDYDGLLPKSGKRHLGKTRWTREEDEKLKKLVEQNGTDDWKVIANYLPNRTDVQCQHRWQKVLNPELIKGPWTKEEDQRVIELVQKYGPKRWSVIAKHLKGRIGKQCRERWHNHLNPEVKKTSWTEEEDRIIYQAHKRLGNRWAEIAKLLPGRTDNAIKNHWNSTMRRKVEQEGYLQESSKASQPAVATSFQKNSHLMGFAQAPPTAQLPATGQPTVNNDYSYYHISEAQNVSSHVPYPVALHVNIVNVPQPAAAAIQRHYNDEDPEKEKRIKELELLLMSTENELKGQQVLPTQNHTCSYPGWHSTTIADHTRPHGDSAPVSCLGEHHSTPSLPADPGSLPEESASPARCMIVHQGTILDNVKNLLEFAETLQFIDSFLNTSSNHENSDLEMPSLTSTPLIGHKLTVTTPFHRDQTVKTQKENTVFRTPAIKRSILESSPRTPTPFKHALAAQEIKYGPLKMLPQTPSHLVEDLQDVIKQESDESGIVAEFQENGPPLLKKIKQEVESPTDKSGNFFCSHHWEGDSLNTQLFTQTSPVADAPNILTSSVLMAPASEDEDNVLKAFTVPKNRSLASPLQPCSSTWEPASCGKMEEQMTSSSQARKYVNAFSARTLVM
Outline: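 Transiently transfected HepG2 cells carrying a multiplexed cis-promoter reporter set report endogenous Myb activity after 24 h compound exposure. Reporter mRNA is read by RT-PCR with capillary electrophoresis of fluorescent products, fitted bidirectionally against DMSO.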

[20] = target: Myc proto-oncogene protein (Homo sapiens) (UniProt P01106); experiment: ATG_Myc_CIS: Attagene CIS-FACTORIAL HepG2 Assay for human Myelocytomatosis (Myc) Proto-Oncogene Transcription Factor (AID 2282990); conditions: HepG2, Attagene cis-reporter transcription factor activity; actives raise or lower the signal
Outline: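 Read-out: fluorescent reporter mRNA fragments resolved by capillary electrophoresis after RT-PCR. Human HepG2 liver cells carried transfected cis-element reporter units and were dosed for 24 h. Gain or loss of signal fitted relative to DMSO baseline.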

Measured: AC50

C=CN1CCCCCC1=O
inactive: [1] | [2] | [3] | [4] | [5] | [6] | [7] | [8] | [9] | [10] | [11] | [12] | [13] | [14] | [15] | [16]

CCCCCCC1CCCC(=O)O1 (stereo unspecified)
active: [14] 139 µM
inactive: [17] | [2] | [3] | [4] | [5] | [7] | [8] | [9] | [10] | [11] | [12] | [18] | [19] | [13] | [15] | [16]

CCCCCCCC#N
inactive: [17] | [3] | [4] | [5] | [6] | [7] | [8] | [9] | [10] | [11] | [12] | [19] | [13] | [20] | [14]

CN(C)c1ccc(C(c2ccccc2)c2ccc(N(C)C)cc2)cc1
active: [6] 3.06 µM | [11] 7.62 µM | [14] 68.1 µM
inactive: [1] | [3] | [4] | [5] | [7] | [8] | [9] | [10] | [19] | [13] | [20] | [15] | [16]

CC[N+](CC)(CC(=O)Nc1c(C)cccc1C)Cc1ccccc1
active: [6] 32.4 µM
inactive: [1] | [2] | [3] | [4] | [8] | [9] | [12] | [19] | [13] | [14]

COC(=O)/C=C\C(=O)OC
inactive: [17] | [3] | [5] | [8] | [9] | [18] | [19] | [13] | [20] | [15] | [16]
active: [4] 128 µM | [7] 100 µM | [10] 100 µM | [11] 49.6 µM | [14] 10.5 µM
